Test results published in PubChem BioAssay (NCI).
This is part of a sample that, as a whole, favours compounds with a hit. Of some 83,000 tested, about 20% had one in any assay.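 For each line, cells grew in 96-well plates with the test compound present at a single concentration for 48 hours.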 A number with no mark means an inactive call. The source made the active and inactive calls. Rule for the calls: active = growth percent below 10; inactive = the rest.

Assays:
Experiment in all cases: NCI-60 one-dose screen, 48 h (100 = growth as untreated, 0 = no growth, -100 = all killed)
HCT-15 colon = conditions: 10 µM unless noted
HT29 colon = conditions: 10 µM unless noted
SNB-75 CNS = conditions: 10 µM unless noted
SNB-19 CNS = conditions: 10 µM unless noted
U251 CNS = conditions: 10 µM unless noted
PC-3 prostate = conditions: 10 µM unless noted
SK-MEL-5 melanoma = conditions: 10 µM unless noted
UACC-62 melanoma = conditions: 10 µM unless noted
LOX IMVI melanoma = conditions: 10 µM unless noted
SK-MEL-28 melanoma = conditions: 10 µM unless noted
SK-MEL-2 melanoma = conditions: 10 µM unless noted
SN12C renal = conditions: 10 µM unless noted
UO-31 renal = conditions: 10 µM unless noted
TK-10 renal = conditions: 10 µM unless noted
ACHN renal = conditions: 10 µM unless noted
A498 renal = conditions: 10 µM unless noted
CCRF-CEM leukemia = conditions: 10 µM unless noted
MOLT-4 leukemia = conditions: 10 µM unless noted
EKVX NSCLC = conditions: 10 µM unless noted
CAKI-1 renal = conditions: 10 µM

SMILES | growth (HCT-15 colon) | growth (HT29 colon) | growth (SNB-75 CNS) | growth (SNB-19 CNS) | growth (U251 CNS) | growth (PC-3 prostate) | growth (SK-MEL-5 melanoma) | growth (UACC-62 melanoma) | growth (LOX IMVI melanoma) | growth (SK-MEL-28 melanoma) [%] | growth (SK-MEL-2 melanoma) | growth (SN12C renal) [%] | growth (UO-31 renal) [%] | growth (TK-10 renal) [%] | growth (ACHN renal) | growth (A498 renal) | growth (CCRF-CEM leukemia) | growth (MOLT-4 leukemia) | growth (EKVX NSCLC) | growth (CAKI-1 renal)
COc1cc(-c2nc3ccccc3s2)ccc1OCc1nc2n(n1)S(=O)(=O)c1ccccc1N2C | 91.5% | 100% | 41% | 91% | 73.2% | 80.8% | 82.1% | 103% | 72.3% | 103 | 85.9% | 107 | 72.8 | 87.8 | 94.3% | 89.9% | 4.89% (active) | 89.1% | – | –
COc1ccc(/C=C/C(=O)c2ccc(Oc3ncnc4ccccc34)cc2)cc1OC | 24.3% | 27.4% | 74.8% | 64.9% | 50.9% | 82.1% | 72.5% | 76.9% | 13.8% | 104 | 89.8% | 79 | 51.1 | – | – | 98.9% | 46.4% | 56.6% | – | –
OCc1cn(-c2ccc(Cl)cc2)nc1-c1ccc(O)cc1 | 93.7% | 92.6% | 83.3% | 104% | 106% | 96.5% | 95.4% | 100% | 92.2% | 108 | 95.8% | 94.3 | 63.5 | 102 | – | 96.9% | 50.3% | 53.6% | – | –
COc1ccc2c(c1)OC(N)=C(C#N)C2c1ccc(F)cc1 (centres undefined) | 21.9% | 5.87% (active) | 8.49% (active) | 30.1% | 31.3% | 27.9% | 22.6% | 29.7% | 39.1% | 65 | – | 43.8 | 41.8 | 69.5 | – | -3.77% (active) | 12.6% | 28.3% | – | –
S=C=NP1(N=C=S)=NP(N=C=S)(N=C=S)=NP(N=C=S)(N=C=S)=NP(N=C=S)(N=C=S)=N1 (centres undefined) | 103% | 92.9% | 80.7% | 109% | 94.7% | 86.4% | 98.6% | 97.7% | 97.8% | 107 | – | 102 | 77.3 | 110 | – | 118% | 105% | 57.9% | 95% | –
COc1ccc2c(c1)OC(N)=C(C#N)C2c1ccc(F)c(F)c1 (centres undefined) | 29.6% | 3.2% (active) | 9.47% (active) | 28.7% | 31% | 24.2% | 24.2% | 38.1% | 54.2% | 68.2 | – | 54.7 | 52.8 | 70.5 | – | 9.88% (active) | 14.9% | 28.2% | 49.2% | –
O=C(Nc1ccc(-n2cc(-c3ccncc3)c(-c3ccc(O)c(Cl)c3)n2)cc1)Nc1ccc(Cl)c(C(F)(F)F)c1 | 9.15% (active) | 47.9% | 28% | 27.7% | 5.79% (active) | 1.79% (active) | -73.6% (active) | 9.18% (active) | 16.6% | 20.1 | – | 19.1 | 13.6 | – | 13.2% | 63.5% | 7.92% (active) | 9.62% (active) | 19.5% | -3.83% (active)
CCOC(=O)CSc1nnc(-c2cc3c([nH]c4ccccc43)c(-c3cccc(O)c3)n2)n1-c1ccc(C)cc1 | 42.7% | 43% | 63.3% | 97.3% | 54.9% | 15.1% | 94.1% | 85.2% | 32.6% | – | 37.7% | 58.1 | 72.6 | – | 50.4% | 96.8% | 46.4% | 17.4% | 78.8% | 92.1%
O=C(Nc1cccc([N+](=O)[O-])c1)c1ccc2ccccc2c1O | 66% | 93.9% | 97.4% | 67.6% | 49.4% | 51.9% | 19.5% | 20.4% | 63.3% | 93.2 | – | 50.5 | – | 91.5 | 77.6% | 41.9% | 39.2% | 66.7% | 51.9% | –
O=C(CSc1nnc(-c2ccccc2)o1)Nc1ccc(C(=O)/C=C/c2ccccc2)cc1 | 25.8% | 32.4% | 33.5% | 64.9% | 44.1% | 77% | 78.9% | 82.3% | 24.4% | 97 | – | 81.7 | 55.7 | 91 | – | 83.8% | 55.5% | 59% | 79.7% | –
O=C(Nc1ccc(-n2cc(-c3ccncc3)c(-c3ccc(O)c(Cl)c3)n2)cc1)c1ccc(Cl)c(C(F)(F)F)c1 | 7.89% (active) | -33.9% (active) | 59.7% | 40.2% | 15.7% | 14.4% | -46.7% (active) | 71.2% | -47.6% (active) | – | -0.332% (active) | 45.2 | 18.4 | – | 17.4% | 77.7% | 16.2% | 16.8% | 31.8% | 20.5%
O=C(Nc1ccc(-n2ccc3c(NC(=O)c4ccccc4)ncnc32)cc1)Nc1ccc(Cl)c(C(F)(F)F)c1 | -53.2% (active) | -85.8% (active) | 53.5% | 9.33% (active) | -79.6% (active) | -38.8% (active) | 8.12% (active) | 29.7% | 2.99% (active) | 34.6 | – | 16.4 | – | – | 4.23% (active) | 18.3% | -14.5% (active) | 1.2% (active) | 8.35% (active) | -36.8% (active)
COc1ccc(-c2nn(-c3ccc(NC(=O)Nc4ccc(Cl)c(Cl)c4)cc3)cc2-c2ccncc2)cc1Cl | 7.56% (active) | 6.65% (active) | 46.8% | 34.4% | 0.654% (active) | 11.3% | -27.5% (active) | 9.56% (active) | -0.494% (active) | 28.4 | – | 20.5 | 16.9 | – | 14.8% | 10.7% | 12.6% | 10.5% | 21.5% | 3.8% (active)
Cc1ccc(=O)n(-c2ccc(Br)cc2F)c1 | 105% | 107% | 74.9% | 105% | 98.1% | 91.4% | 97.3% | 101% | 94.5% | 108 | – | 107 | 90.7 | – | 94.6% | 84% | 99.9% | 108% | 99.5% | –
Fc1ccc(Nc2ncnc3ccc(-c4cn[nH]c4)cc23)cc1Cl | 60.4% | 60.6% | 40.5% | 68.6% | 61.8% | 47.3% | 40.4% | 60% | 49% | 69.3 | – | 56.8 | 45.6 | – | 26.1% | 7.79% (active) | 75.3% | 56.7% | – | –
C[C@]12O[C@H]1[C@H](O)c1c(cc(O)c3c1C(=O)c1cccc(O)c1-3)C2=O | 103% | 92.9% | 86.3% | 104% | 97.6% | 87.3% | 97.7% | 88.2% | 87.8% | – | 99.3% | 88.8 | 91.1 | – | 99.3% | 86.4% | 92% | 86.6% | 97.8% | 99.9%
Cc1ccc(Cn2cc(COc3ccc4c5ccnc(C)c5n(CCCc5ccccc5)c4c3)nn2)cc1 | 86.2% | 71.8% | 97.6% | 99.4% | 110% | 81.4% | 80.4% | 95% | 91.1% | – | 94.7% | 94.5 | 55.7 | 97.8 | – | 73.5% | 91.9% | 78.2% | 80.7% | –
COc1ccc(-n2c(-c3ccc(NC(=O)CCCl)cc3)nnc2-c2cc(OC)c(OC)c(OC)c2)cc1 | 41.1% | 18.9% | 90.9% | 52% | 34.4% | 49.8% | 48.2% | 48.1% | 57.1% | 27.8 | – | 72.3 | 43.8 | 70.2 | – | 65.4% | 16.8% | 6.29% (active) | 51.2% | –
